Corrected activity, negative = more killing and z-score data for 47 compounds are collected here from PubChem BioAssay AID1508625 (Wald Lab, School of Medicine, Case Western Reserve …, 2021).

The nature of this test: enhancers of NK cell killing of ovarian tumor cells, primary screen, imaging, OVCAR3, primary NK cells, calcein-AM imaging (AID 1508625).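 Further: compound given to NK cells 16 h before adding targets at 1.5 to 1 ratio.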 Particulars: OVCAR3 lysis by primary NK cells, at 5 µM; z-score: measured here: robust Z-score, single-point normalisation.

As for `Cc1cc(C)cc(-n2cnc3cc(C(=O)NC4CCCCCC4)ccc32)c1`, the corrected activity, negative = more killing was -4.5% and the z-score was -1.21.
On to `CC1CC(C)CN(C(=O)c2c[nH]c3ccc(S(=O)(=O)N4CCOCC4)cc3c2=O)C1` (centres undefined), for which the corrected activity, negative = more killing is -2.85% and the z-score was -1.04.
As for `Cc1cc(=O)oc2ccc(Oc3ccc(C#N)cc3[N+](=O)[O-])cc12`, the corrected activity, negative = more killing is -0.59% and the z-score was -0.183.
For `O=c1c2c(nc3c(-c4ccc(Cl)cc4)c(Cc4ccccc4)[nH]n13)CCC2`, in that order: -3.87% and -2.
On the same counts, the results for `Cc1ccc(Cl)cc1N1C(=O)CN(Cc2cccs2)C1=S` are -2.1% and -0.567.
On to `CCN(CC)CCCn1c(=S)[nH]c2cc(C(=O)OC)ccc2c1=O`, for which the corrected activity, negative = more killing was -3.76% and the z-score was -0.997.
On to `COc1ccc(C)cc1NC(=O)c1cc(S(=O)(=O)NC2CCCCC2C)ccc1F` (centres undefined), for which the corrected activity, negative = more killing was -0.89% and the z-score is -0.24.
Consider `CCC(=O)c1ccc(OCC(=O)O)c(OC)c1`, for which the corrected activity, negative = more killing is -0.458% and the z-score is -0.171.
For `Cc1c(C(=O)Nc2ccccc2O)cccc1[N+](=O)[O-]`, in that order: -4.28% and -1.61.
On the same counts, the results for `COc1ccc(Cn2c(=S)[nH]c3cc(C(=O)N4CCCCC4)ccc3c2=O)cc1` are -8.39% and -2.67.
With `COC(=O)c1ccc(C=NN2CCN(c3ccccn3)CC2)cc1`, the corrected activity, negative = more killing is -4.57% and the z-score is -2.
On to `Oc1cccc(CN2CCN3CCCC3C2C2CCCCC2)c1` (centres undefined), for which the corrected activity, negative = more killing was -0.454% and the z-score is -0.198.
On the same counts, the results for `O=C(CCn1c(=S)[nH]c2ccccc2c1=O)NCCc1ccc(Cl)cc1` are -2.39% and -0.633.
For `COc1ccc(C=NNC(=O)c2cc(C34CC5CC(CC(C5)C3)C4)[nH]n2)cc1O`, the corrected activity, negative = more killing is 0.0734% and the z-score was 0.0321.
For the compound `Cc1c(Cl)cccc1N=Cc1ccc(O)cc1`, the corrected activity, negative = more killing is -1.33% and the z-score was -0.563.
For `O=C(Nc1ccccc1Cl)c1cccc([N+](=O)[O-])c1`, in that order: -1.44% and -0.51.
On the same counts, the results for `O=C(CNc1ccc(Br)cc1)c1ccccc1` are -3.77% and -1.4.
For `O=C1C2C3C=CC(C3)C2C(=O)N1CCCO` (centres undefined), in that order: -1% and -0.311.
`COC(=O)c1conc1-c1ccccc1OC`: the corrected activity, negative = more killing is -3.1% and the z-score is -1.35.
On the same counts, the results for `O=C(Nc1ccc(Oc2ccccc2)cc1)c1nn(-c2ccc(Cl)cc2)c(=O)c2ccccc12` are -3.15% and -1.69.
For `O=C(Nc1ccc(Br)cc1)C1CCN(S(=O)(=O)c2cccc3nonc23)CC1`, in that order: -3.15% and -0.893.
On the same counts, the results for `CCOC(=O)CC(NCc1ccc(Cl)c([N+](=O)[O-])c1)c1cccs1` (centres undefined) are -7.84% and -2.12.
As to `COc1ccc(NC(=O)NCCc2ccncc2)cc1`, the corrected activity, negative = more killing is 0.111% and the z-score was 0.0619.
With `Cc1ccccc1-n1nnnc1C(c1ccccc1)N(C)Cc1ccc(Cl)c(Cl)c1` (centres undefined), the corrected activity, negative = more killing is -1.59% and the z-score was -0.695.
For `COC(=O)c1[nH]c(=O)c2ccccc2c1O`, in that order: -4.14% and -1.63.
For `COc1ccc(Oc2c(C(F)(F)F)oc3cc(OC(=O)c4ccc(OC)c(OC)c4)ccc3c2=O)cc1`, in that order: -1.55% and -0.672.
For `Cc1c(C(=O)Oc2cccc3ccccc23)cccc1[N+](=O)[O-]`, the corrected activity, negative = more killing was -7.35% and the z-score is -2.77.
On to `O=C1OC(c2cccc(Cl)c2)=NC1=Cc1ccc(Br)o1`, for which the corrected activity, negative = more killing is -4.19% and the z-score was -1.78.
Consider `CCc1cc(=O)oc2c(C)c(OCC(=O)c3cccc(OC)c3)ccc12`, for which the corrected activity, negative = more killing was -4.48% and the z-score is -1.67.
On the same counts, the results for `COc1cccc(C=Nn2c(C)nnc2C)c1OC` are -2.16% and -0.942.
Turning to `CCc1ccc(N2C(=O)CSC2c2ccc(Br)cc2)cc1` (centres undefined), the corrected activity, negative = more killing was -3.8% and the z-score is -1.62.
On to `CC1=C(C(=O)OC(C)C(C)(C)C)C(c2ccccc2)NC(=O)N1` (centres undefined), for which the corrected activity, negative = more killing is -4.55% and the z-score was -1.71.
Regarding `O=C(O)c1cccc(N2C(=O)c3ccc(C(=O)c4ccc5c(c4)C(=O)N(c4cccc(C(=O)O)c4)C5=O)cc3C2=O)c1`, the corrected activity, negative = more killing is -1.17% and the z-score was -0.363.
On the same counts, the results for `Cc1ccc(OCc2ccc([N+](=O)[O-])cc2)cc1C` are -1.29% and -0.719.
For `CCc1ccccc1-n1cnc2cc(C(=O)NCc3ccc(C)cc3)ccc21`, in that order: -4.47% and -1.2.
For `CCOC(=O)C(C)Sc1nc2c([nH]c3ccccc32)c(=O)n1C` (centres undefined), the corrected activity, negative = more killing is -3.61% and the z-score was -0.899.
Take `Cc1ccc(C(=O)Oc2ccc(C(=S)N3CCOCC3)cc2)cc1`: the corrected activity, negative = more killing was -4.83% and the z-score was -1.5.
On to `COc1cccc(N2CCN(C(=O)Nc3ccc(F)cc3)CC2)c1`, for which the corrected activity, negative = more killing is -2.57% and the z-score is -1.43.
On the same counts, the results for `O=C(O)C1CSC(c2cccs2)=N1` (centres undefined) are -4.41% and -1.19.
For `CN(C)c1ccc(C(=O)N2N=C(c3ccc(Cl)cc3)CC2(O)C(F)(F)F)cc1` (centres undefined), in that order: -4.5% and -1.72.
Consider `CCCSc1nc2c([nH]c3ccccc32)c(=O)n1-c1ccc(OC)cc1`, for which the corrected activity, negative = more killing was -5.59% and the z-score is -1.39.
On the same counts, the results for `COc1ccccc1CNC(=O)c1sc2ncnc(N3CCOCC3)c2c1C` are -0.847% and -0.308.
For the compound `COC(=O)c1ccc(CSc2nc3c(cnn3-c3ccc(C)cc3)c(=O)[nH]2)o1`, the corrected activity, negative = more killing is -3.63% and the z-score was -0.89.
On the same counts, the results for `CCCn1cnc2sc(C(=O)Nc3ccc(Oc4ccc5c(c4)C(=O)N(c4ccc6c(c4)OCO6)C5=O)cc3)c(C)c2c1=O` are -4.94% and -1.8.
On the same counts, the results for `O=C(Nc1ccccc1-c1nc2ccccc2[nH]1)c1ccc(S(=O)(=O)N2CCCC2)cc1` are 0.864% and 0.306.
As for `CC(C)C(NC(=O)C12CC3CC(CC(C3)C1)C2)C(=O)NC1=NCCS1` (centres undefined), the corrected activity, negative = more killing is 1.64% and the z-score was 0.711.
`COc1cc(OC)c(CNc2ccc(F)cc2C)cc1Br`: the corrected activity, negative = more killing is -7.05% and the z-score was -2.24.
